Data from PubChem BioAssay (NCI).
This is part of a sample that, as a whole, favours compounds with a hit. Of some 83,000 tested, about 20% had one in any assay.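 Single-dose data. Exposure time 48 hours. Values below 10 considered active.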 The source made the active and inactive calls.

Columns and labels:
Assay in all cases: NCI-60 one-dose screen, 48 h (100 = growth as untreated, 0 = no growth, -100 = all killed)
Conditions in all cases: 10 µM unless noted
[1] = system: T-47D breast
[2] = system: BT-549 breast
[3] = system: MDA-MB-435 melanoma
[4] = system: SW-620 colon
[5] = system: MCF7 breast
[6] = system: HCT-116 colon
[7] = system: HCC-2998 colon
[8] = system: KM12 colon

Measured: growth

CCSc1oc(C)nc1[P+](c1ccccc1)(c1ccccc1)c1ccccc1
active: [8] 8.25%
inactive: [1] 14.6% | [2] 12.4% | [3] 25.3% | [4] 32.9% | [5] 13.7% | [6] 14.4% | [7] 29.5%

O=C(/C=C/c1cccc(Cl)c1Cl)Nc1ncc(Cc2ccccc2Cl)s1
active: [3] -46.5%
inactive: [1] 43.8% | [2] 76.7% | [4] 27% | [5] 12.7% | [6] 24.2% | [7] 76.3% | [8] 28.8%

O=C(CSc1nc(-c2ccccc2)cc(=O)[nH]1)Nc1nc(-c2ccccc2)cs1
inactive: [1] 71.8% | [2] 88% | [3] 105% | [4] 107% | [5] 76.9% | [6] 90.3% | [7] 111% | [8] 95.5%

CC(=O)Oc1ccc(OC(C)=O)c2ccccc12
active: [1] -49.6%
inactive: [2] 96.8% | [3] 95.8% | [4] 109% | [5] 57.3% | [6] 51.6% | [7] 103% | [8] 100%

C=C1C(=O)O[C@H]2[C@H]1CC/C(COC(=O)NCc1ccc(Cn3c(=O)sn(-c4ccc(C#N)cc4)c3=O)cc1)=C\CC[C@@]1(C)O[C@@H]21
inactive: [1] 28.1% | [2] 60.4% | [3] 59.6% | [4] 24.1% | [5] 27.5% | [6] 25.4% | [7] 104% | [8] 101%

O=C1c2cccc3cccc(c23)C(=O)N1C/C=C/c1ccc2c3c(cccc13)C(=O)N(CCO)C2=O
inactive: [1] 76.7% | [2] 40.3% | [3] 94.4% | [4] 81.8% | [5] 80.1% | [6] 76% | [7] 85.7% | [8] 76.2%

Cc1ccc(C=C2C(=O)NC(=O)NC2=O)cc1
inactive: [1] 113% | [2] 104% | [3] 109% | [4] 109% | [5] 98.8% | [6] 108% | [7] 112% | [8] 108%

O=C(CCCCCNC(=O)c1cc(=O)c(O)co1)Nc1ccccc1
inactive: [1] 104% | [2] 95.9% | [3] 100% | [4] 101% | [5] 88.6% | [6] 97.6% | [7] 101% | [8] 100%

Nc1[nH]n2cc(-c3ccc(F)cc3)nc2c1N=Nc1ccc(S(N)(=O)=O)cc1
inactive: [1] 77.8% | [2] 73.9% | [3] 78.4% | [4] 76.7% | [5] 87.7% | [6] 62.7% | [7] 90.8% | [8] 73.1%

C[C@]1(O)CC(=O)[C@]2(O)C3=C(C=C[C@]2(O)C1)C(=O)c1c(O)cccc1C3=O
active: [1] -45.5% | [3] -79.8% | [4] -55.5% | [5] -60.2% | [6] -32.1%
inactive: [2] 45.2% | [7] 94.7% | [8] 77.8%

CN1CCN(CCCOc2cccc3nc(Nc4ccc(F)c(F)c4)ccc23)CC1
active: [3] -81.5% | [4] -90.3% | [5] -87.6% | [6] -41.2% | [7] -83.8% | [8] -77.3%
inactive: [1] 19.4% | [2] 52.8%

CC1(C)CC[C@]2(C(=O)N[C@H](CO)Cc3ccccc3)CC[C@]3(C)C(=CC[C@@H]4[C@@]5(C)CCCNC(C)(C)[C@@H]5CC[C@]43C)[C@@H]2C1
inactive: [1] 69.8% | [2] 89.9% | [3] 73.4% | [4] 79.8% | [5] 83.9% | [6] 44.4% | [7] 56% | [8] 96%

c1ccc2c(c1)CCCc1nnc3nc4ccccc4n3c1-2
inactive: [1] 31.7% | [2] 62.9% | [3] 61.9% | [4] 53.7% | [5] 45.6% | [6] 17% | [7] 42.4% | [8] 55.8%

CNCc1cccc2c1OCCOCCOCCNS(=O)(=O)c1ccc(cc1)-c1cnc(N)c(n1)C(=O)N2
active: [6] 7.19%
inactive: [1] 70.4% | [2] 28.3% | [3] 35.1% | [4] 15.5% | [5] 11.8% | [7] 21.7% | [8] 20.2%

O=C(CCSc1nnc2n(Cc3ccccc3)c(=O)c3c4c(sc3n12)CCCC4)N1CCN(c2ccccc2)CC1
inactive: [1] 101% | [2] 99.5% | [3] 91.2% | [4] 101% | [5] 98.4% | [6] 100% | [7] 96.5% | [8] 92.9%
